D2 ag-1 = Beta-Arrestin HTS for Positive Allosteric Modulators of the Human D2 Dopamine Receptor: Agonists. activation, % (concentration not given with the values). AID 624465, 2012. DiscoveRx PathHunter D2 beta-arrestin, luminescence, 90 min; 100% = 57 uM dopamine signal. actives 0.084% (n = 360,000). D(2) dopamine receptor (Homo sapiens), P14416; in the data active means activation above about 40%; inconclusive means between about 15% and that limit
Target sequence (P14416 whole entry, looked up): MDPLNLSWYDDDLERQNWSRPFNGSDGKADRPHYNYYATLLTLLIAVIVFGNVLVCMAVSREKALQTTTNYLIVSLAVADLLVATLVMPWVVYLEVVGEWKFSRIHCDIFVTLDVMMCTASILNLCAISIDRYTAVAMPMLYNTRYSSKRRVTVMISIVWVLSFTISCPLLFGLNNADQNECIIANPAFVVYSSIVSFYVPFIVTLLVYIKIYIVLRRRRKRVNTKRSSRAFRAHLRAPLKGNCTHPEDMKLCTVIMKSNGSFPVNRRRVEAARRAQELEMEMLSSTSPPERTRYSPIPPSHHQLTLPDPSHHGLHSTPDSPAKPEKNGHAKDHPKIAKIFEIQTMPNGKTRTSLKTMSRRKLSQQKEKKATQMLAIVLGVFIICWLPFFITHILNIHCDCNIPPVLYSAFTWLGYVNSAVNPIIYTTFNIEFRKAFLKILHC
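Agonist mode: compounds alone added to overnight-plated D2 PathHunter cells for 90 min at 37 C, with 57 uM final dopamine (EC100) defining full response. Beta-arrestin recruitment detected by chemiluminescent reagent, read after 1 h at ambient temperature.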
D2 ag-2 = HTS Assay for Allosteric Agonists of the Human D2 Dopamine Receptor: Primary Screen for Agonists; D(2) dopamine receptor (Homo sapiens), P14416; HEK293 T-REx D2 cells, calcium flux agonist mode; activation, % at 2 µM; actives 0.53% (n = 340,000); AID 485358, 2010;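 active means activation over 3 SD above normal in the single-dose calcium agonist read, cut at about 30% in these data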
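Tetracycline-induced HEK293 Trex cells with D2 receptor force-coupled to calcium signaling, plated overnight at 30 C and loaded with no-wash calcium dye. Calcium flux read kinetically for 180 s after compound addition; responses flag agonists.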
D2 PAM-1 = HTS Assay for Positive Allosteric Modulators of the Human D2 Dopamine Receptor: Primary Screen for Potentiators; potentiation, % at 10 µM; AID 485347, 2010; actives 0.34% (n = 340,000); HEK293 T-REx D2, calcium flux, EC20 dopamine potentiation;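 active means potentiation over 3 SD above the plate norm, cut at about 30% in these data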
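Primary screen. Calcium kinetics in induced HEK293 T-REx D2 cells: compound pre-addition 180 s, EC20 dopamine, 180 s more.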
D2 antagonist = HTS Assay for Allosteric Antagonists of the Human D2 Dopamine Receptor: Primary Screen for Antagonists. D(2) dopamine receptor (Homo sapiens), P14416. HEK293 TREx D2 cells, calcium flux, dopamine EC80. inhibition, % at 10 µM. actives 2% (n = 340,000); in the data active means inhibition above about 30%; inactive means below that, where a call was filed
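Cells plated overnight at 30 C with tetracycline; no-wash calcium dye, 30–90 min RT; 10 s baseline; compound pinned; 180 s read; EC80 dopamine added; another 180 s read.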
D2 PAM-2 = Beta-Arrestin HTS for Positive Allosteric Modulators of the Human D2 Dopamine Receptor: Potentiators | D(2) dopamine receptor (Homo sapiens), P14416 | DiscoveRx D2 beta-arrestin cells, luminescence, 90 min; 100% = 57 uM dopamine signal | potentiation, % (no concentration beside the values) | actives 0.23% (n = 360,000); in the data active means potentiation above about 50%; inconclusive means mostly about 30% to 49%
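PathHunter D2 cells, attached overnight at 37 deg C, received compound in DMSO plus dopamine at EC20 (50 nM final) for 90 min at 37 deg C. Beta-arrestin recruitment was read as luminescence after 1 h with detection reagent at ambient temperature.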
Each line names hits and unclear results; the compound was inactive in the other large screens. An excerpt weighted towards active compounds, which were near 2.4% of everything screened.

COc1ccc(/C=C/c2onc(C)c2S(=O)(=O)N2CCC(C(=O)N3CCCCCC3)CC2)cc1	D2 PAM-1 33.7
C=CCN(CC=C)C(=O)Cc1ccc(F)cc1	D2 antagonist 31
CC(C)COC(=O)n1c(SCC(=O)N(C)C)nc2ccccc21	D2 antagonist 31.4
Cc1cc(CN2CCN(c3ccccc3F)CC2)cs1	none (no result: D2 ag-1, D2 ag-2, D2 antagonist, D2 PAM-2)
Cc1c(Cl)ccc2c(C(=O)O)cc(-c3ccccc3)nc12	D2 antagonist 52.0
CSc1cccc(CNC(=O)C2CCC(=O)N(CCCN3CCCC3=O)C2)c1 (stereo unspecified)	D2 antagonist 86
Cc1ccc(Cn2c(CCNC(=O)C(C)C)nc3ccccc32)cc1	none (no result: D2 ag-1, D2 antagonist, D2 PAM-2)
COC(=O)c1sc2nc3c(cc2c1N)C(=O)CC(C)(C)C3	none
CC1CCN(CC(O)CN2c3ccccc3Sc3ccccc32)CC1 (stereo unspecified)	D2 antagonist 70.9
COc1cccc(NC(=O)CN(C)C(=O)C(C)Sc2ccccc2)c1 (stereo unspecified)	none
CCCCN(C)CCNC(=O)c1nn(-c2ccc(OC)cc2)c(=O)c2c1c1ccccc1n2C	D2 antagonist 34.1
CC(=O)Nc1ccc(OCC(O)Cn2c(C)nc3ccccc32)cc1 (stereo unspecified)	none
CCc1ccccc1-n1c(C)nc2cc(C(=O)NCCc3ccc(Cl)cc3)ccc21	none (no result: D2 ag-1, D2 ag-2, D2 antagonist, D2 PAM-2)
COc1ccc(C(C#N)CC(=O)c2ccc(OC)c(OCc3ccccc3)c2)cc1OC (stereo unspecified)	none (no result: D2 ag-2, D2 PAM-1, D2 antagonist)
COc1ccc(Oc2ncnc3sccc23)cc1	none
Cc1ccc(N=Cc2sc(O)c3ccccc23)c(C)c1	D2 antagonist 58, D2 PAM-2 inconclusive
CCOc1ccc(C2c3c(oc4ccccc4c3=O)C(=O)N2CCCN2CCOCC2)cc1 (stereo unspecified)	none
CCOc1ccc(N/C=C/C(=O)c2ccc(OC)cc2)cc1	none
CC(=O)c1cccc(NC(=O)COC(=O)c2ccc3c(c2)OCCO3)c1	D2 antagonist 39.1
O=C(C[n+]1cccc(CNC(=O)c2ccc(OC(F)F)cc2)c1)Nc1cc(C(F)(F)F)ccc1Cl	D2 antagonist 63.0
COc1ccc(OC)c(S(=O)(=O)N2CCN(c3c(C)cccc3C)CC2)c1	D2 antagonist 36
CCc1ccc(-c2nc(CS(=O)CC(=O)NCc3ccco3)c(C)o2)cc1 (stereo unspecified)	D2 PAM-1 73.2
COCCCNC(=O)C1CCN(S(=O)(=O)c2c(C)noc2/C=C\c2ccc(OC)cc2)CC1	none
CCCCN1C(N)=NC[C@@H]1Cc1ccc(O)cc1	none
COc1ccc(C(C(=O)NCc2ccccc2)N(C(=O)Cn2nnc3ccccc32)c2cccc(OC)c2)cc1 (stereo unspecified)	none (no result: D2 ag-1, D2 antagonist, D2 PAM-2)
CCCS(=O)(=O)N1CCC(C(=O)NCCCN2CCC(Cc3ccccc3)CC2)CC1	D2 antagonist 33
CCOC(=O)c1cc2c(c(CSc3nc4ccccc4c(=O)n3Cc3ccco3)c1)OCOC2	D2 antagonist 30.7
CCN(CC)CCCOC(=O)C(c1ccccc1)c1ccccc1	D2 antagonist 50
CC(C)(C)OC(=O)N1CCC(c2c(C(=O)NCC3CCN(C4CCCC4)C3)cnn2-c2ccccc2Cl)CC1 (stereo unspecified)	D2 antagonist 46
CC1CC(C)(C)NC(=S)N1CCC(=O)NCCc1ccc(Cl)cc1 (stereo unspecified)	D2 antagonist 35
COc1ccc(C(C(=O)NC(C)(C)C)N(C(=O)CCC(=O)Nc2cc(C)on2)c2c(C)cccc2C)cc1 (stereo unspecified)	none
Cc1ccc(-n2nc(CO)c(C(=O)NCc3cccs3)n2)cc1C	none (no result: D2 ag-1, D2 ag-2, D2 antagonist, D2 PAM-2)
Cc1cc2oc(C(=O)Nc3sc4c(c3C(=O)NCC3CCCO3)CCC4)cc(=O)c2cc1C (stereo unspecified)	none (no result: D2 ag-1, D2 antagonist, D2 PAM-2)
O=C(O)CNCC1COc2ccccc2O1 (stereo unspecified)	none
Cc1cc(Cl)c2oc(C(=O)N3CCOCC3)c(C)c2c1	none (no result: D2 ag-2, D2 PAM-1, D2 antagonist)
CSc1ccc(S(=O)(=O)NCC(=O)OCC(=O)N(C)Cc2ccccc2)cc1[N+](=O)[O-]	none
COc1ccc(CC2(CO)CCN(C/C=C/c3ccccc3OC)CC2)cc1	none
CCOc1ccc2nc(NC(=O)Nc3ccccc3)sc2c1	D2 antagonist 32
CN(CC1CCOCC1)C(=O)c1ccc2nc(Cc3cccc(Cl)c3)oc2c1	none (no result: D2 ag-2, D2 antagonist)
CCOc1ccc(CCNC(=O)CN2N=C(c3ccccc3)CCC2=O)cc1OCC	none (no result: D2 ag-1, D2 antagonist, D2 PAM-2)
Nc1c(C(=O)Nc2ccccc2Cl)nnn1Cc1cccc(Cl)c1	none (no result: D2 ag-1, D2 antagonist, D2 PAM-2)
CC(=O)CC1(O)C(=O)N(Cc2ccccc2)c2ccccc21 (stereo unspecified)	D2 antagonist 61.4
Brc1cccc(OCCCN2CCCCCC2)c1	none
Cc1ccc(C)c(NS(=O)(=O)c2ccc(OCC(=O)N3CCOCC3)cc2)c1	D2 antagonist 32
COc1ccc(/C(N)=N/OC(=O)c2cccc([N+](=O)[O-])c2C)cc1OC	D2 ag-1 inconclusive, D2 PAM-2 93
Cc1[nH]n2c(=O)c3c(nc2c1-c1ccccc1)CCCC3	none
Cc1ccc(N2CCN(CC(O)COC3CCCCC3)CC2)cc1 (stereo unspecified)	D2 antagonist 63
COC1C=CC=C(C)C(=O)NC2=CC(=O)C(N)=C(CC(C)CC(OC)C(O)C(C)C=C(C)C1OC(N)=O)C2=O (stereo unspecified)	none (no result: D2 ag-2, D2 PAM-1, D2 antagonist)
Cc1cccc(-n2c(-c3ccccc3)cn3c4c(=O)[nH]c(=O)n(C)c4nc23)c1	none (no result: D2 ag-1, D2 antagonist, D2 PAM-2)
Nc1nc(N(Cc2ccccc2)Cc2ccccc2)nc(C(F)(F)F)n1	none
O=C(COC(=O)c1ccc(Sc2ccccc2)c([N+](=O)[O-])c1)NC1CCS(=O)(=O)C1 (stereo unspecified)	D2 antagonist 32
COc1cc(OC)c(-c2cc(C(=O)NCc3ccc(F)cc3)c3c(-c4ccccc4)[nH]nc3n2)cc1OC	none (no result: D2 ag-1, D2 antagonist, D2 PAM-2)
CC1CCN(S(=O)(=O)c2ccc3c(c2)CCN3C(=O)CCC(=O)O)CC1	none
Cc1ccc(S(N)(=O)=O)c(C)c1N1CCCC1=O	D2 PAM-1 30
Cc1cccc(CSCCNC(=O)CSCc2ccc([N+](=O)[O-])cc2)c1	none
CN(C)C(CNC(=O)c1cccc(C(F)(F)F)c1)c1ccco1 (stereo unspecified)	D2 antagonist 31.3
Cc1nc2nc(NCc3ccccc3Cl)[nH]n2c(=O)c1Cc1ccccc1	none (no result: D2 ag-1, D2 antagonist, D2 PAM-2)

Source: PubChem BioAssay
